# Source: PubChem BioAssay (Tox21)
# Where “and” joins values, the source holds several entries; their conditions need not be identical. Equal values may be shown once. Records with an inconclusive call do not appear. Entries that show only a call come without a potency. More than one record can exist for a structure, and the calls need not agree. Calls of active or inactive are those of the source. Unless noted, calls come from the whole dose curve; as a rule, active = well fitted curve in the direction sought with a large enough effect in the repeat runs; inconclusive = weak or mixed curves; inactive = no such curve, though single readings can be large; an effect the other way counts as inactive or inconclusive. Starred links: 1 amine or outer side, 2 acyl side, 3 side chain; linkers in the order of their positions; H or OH if unused. Positions of bridges follow the written chain, without caps; N, C: chain ends. Non-standard residues stand in square brackets, D forms with d. Residues, ends and D or L forms follow the SMILES beside them. Chains are numbered I, II in the order given. Actinocin(9to1) = Cc1c2oc3c(C)ccc(C(=O)[*:1])c3nc-2c(C(=O)[*:2])c(N)c1=O; NMeV = CN[C@H](C(=O)O)C(C)C; Sar = CNCC(=O)O
# What was measured:
# [1] = qHTS assay to identify small molecule agonists of the hypoxia (HIF-1) signaling pathway - cell viability counter screen (AID 1224844; calls by dose curve; note: nearly all actives have a fitted effect of over 50% in size)
# Procedure, shortened: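 Multiplexed with the HRE beta-lactamase assay, this viability read used CellTiter-Glo luminescence (30 min, RT) on HRE-bla ME-180 cells treated 17 hrs with compounds in 0.5% dialyzed FBS medium.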
# [2] = qHTS assay to identify small molecule agonists of H2AX (AID 1224845; active = well fitted activation curve with a large enough effect in the signal ratio in the repeat runs, not every such curve was filed as active; the % refers to the signal ratio; note: potency is the fitted concentration of half-maximal effect)
# Procedure, shortened: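 Wild-type CHO-K1 cells, plated overnight, exposed 3hr at 37C to 15 concentrations (0.76% DMSO final). Lysed, then HTRF anti-pH2AX (S139) cryptate and anti-H2AX-d2 antibodies, 24 hr room temperature; 665/620 nm emission read.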
# [3] = qHTS assay to identify small molecule agonists of H2AX - cell viability counter screen (AID 1224847; calls by dose curve; note: nearly all actives have a fitted effect of over 30% in size; note: potency is the fitted concentration of half-maximal effect; for activity change, negative = cytotoxicity: top concentration of the series differs between compounds)
# Procedure, shortened: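 Counter-screen for viability: CellTiter-Glo ATP luminescence read after 3 h compound treatment (15-point titration, 0.76% DMSO final) of CHO-K1 cells at 37C, with 30 min room-temperature reagent incubation.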
# [4] = qHTS RealTime-Glo MT Cell Viability Assay in HepG2 cells - 24 hour (AID 1224867); note: nearly all actives have a fitted effect of over 50% in size; note: potency is the fitted concentration of half-maximal effect
# Procedure, shortened: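 Luminescence read-out: viable HepG2 cells reduce a prosubstrate to a NanoLuc substrate, giving a signal proportional to live cell number. Reads taken at 0, 8, 16, 24, 32 and 40 h of compound exposure at 37 C.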
# [5] = qHTS RealTime-Glo MT Cell Viability Assay in HEK293 cells - 32 hour (AID 1224868); note: nearly all actives have a fitted effect of over 50% in size; note: potency is the fitted concentration of half-maximal effect; for activity change, negative = cytotoxic: top concentration of the series differs between compounds
# Procedure, shortened: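 Nonlytic real-time viability readout: viable cells convert prosubstrate to NanoLuc substrate, giving luminescence proportional to live cell number. HEK293, 600 cells/well, compound added after 5 h, continuous culture at 37 C.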
# [6] = A CellTox Green Cytotoxicity Assay to monitor cytotoxicity in HEK293 cells - 0 hour (AID 1224869); note: nearly all actives have a fitted effect of over 50% in size
# Procedure, shortened: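 Seeding of HEK293 cells together with cytotoxicity dye preceded a 5 h incubation at 37 C/5% CO2. Test compounds in DMSO were then added and fluorescence monitored across 40 h.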
# [7] = qHTS RealTime-Glo MT Cell Viability Assay in HepG2 cells - 40 hour (AID 1224870); note: nearly all actives have a fitted effect of over 50% in size; note: potency is the fitted concentration of half-maximal effect
# Procedure, shortened: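 HepG2 cells (600/well) mixed with RealTime-Glo MT reagent, settled 5 h at 37 C/5% CO2 before compound addition. Nonlytic NanoLuc luminescence from viable-cell prosubstrate reduction read repeatedly during 40 h treatment at 37 C.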
# [8] = qHTS assay to identify small molecule antagonists of the estrogen related receptor (ERR) signaling pathway from Tox21 library (AID 1224848); note: nearly all actives have a fitted effect of over 50% in size; note: potency is the fitted concentration of half-maximal effect
# Procedure, shortened: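 ERR reporter cell line (from NTP) seeded 2,000 cells/well, rested 6 h at 37 C/5% CO2, then pin-dosed with compounds in DMSO. After 18 h at 37 C, ONE-Glo added; luminescence read after 30 min at room temperature.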
# [9] = qHTS assay to identify small molecule agonists of the estrogen related receptor (ERR) signaling pathway from Tox21 library (AID 1224849; calls by dose curve; note: nearly all actives have a fitted effect of over 15% in size); details: ERR reporter cell line, ONE-Glo luciferase, 18 h
# Procedure, shortened: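 Six hours post-seeding at 37 C/5% CO2, ERR cells receive DMSO-solubilised compounds; after 18 h at 37 C, ONE-Glo reagent is applied and luminescence recorded.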
# [10] = qHTS assay to identify small molecule agonists of the hypoxia (HIF-1) signaling pathway (AID 1224846; active = well fitted activation curve with a large enough effect in the signal ratio in the repeat runs, not every such curve was filed as active; the % refers to the signal ratio)
# Procedure, shortened: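 Hypoxia-pathway activation was scored as increased beta-lactamase from an HRE-controlled reporter in ME-180 cells; plated at 2,000 cells per well with 0.5% dialyzed FBS, they were exposed 17 hrs to compounds and then given CCF4-AM.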
smiles,measurement,setting,value
CC(C)(C)NC(=O)[C@@H]1CN(Cc2cccnc2)CCN1C[C@@H](O)C[C@@H](Cc1ccccc1)C(=O)N[C@H]1c2ccccc2C[C@H]1O,Potency,[1],inactive
same,Potency,[2],inactive
same,Potency,[3],inactive
same,Potency,[4],inactive
same,Potency,[5],inactive
same,Potency,[6],inactive
same,Potency,[7],inactive
CC(=O)N[C@@H](CS)C(=O)O,Potency,[1],inactive
same,Potency,[2],inactive
same,Potency,[3],inactive
same,Potency,[4],inactive
same,Potency,[5],inactive
same,Potency,[7],inactive
CC(C)(C)NCC(O)c1cc(O)cc(O)c1 (stereo unspecified),Potency,[1],inactive
same,Potency,[2],inactive
same,Potency,[3],inactive
same,Potency,[4],inactive
same,Potency,[5],inactive
same,Potency,[6],inactive
same,Potency,[7],inactive
NC12CC3CC(CC(C3)C1)C2,Potency,[1],inactive
same,Potency,[2],inactive
same,Potency,[3],inactive
same,Potency,[4],inactive
same,Potency,[5],inactive
same,Potency,[6],inactive
same,Potency,[7],inactive
NC(Cc1ccc(Cl)cc1)C(=O)O (stereo unspecified),"activity change, negative = cytotoxicity",[1],0.588% [at 0.29 µM] (inactive)
same,activation (H2AX phosphorylation),[2],-0.212% [at 0.582 µM] (inactive)
same,"activity change, negative = cytotoxicity",[3],-0.321% [at 0.582 µM] (inactive)
same,"activity, negative = inhibition",[8],-15% [at 0.349 µM] (inactive)
same,"activity change, positive = activation",[9]; at 0.349 µM (top of the series),-8.03% (inactive)
same,"activity change, negative = cytotoxicity",[4],0.0518% [at 0.29 µM] (inactive)
same,"activity change, negative = cytotoxic",[5],11.7% [at 0.29 µM] (inactive)
same,cytotoxicity,[6],-2.12% [at 0.29 µM] (inactive)
same,"activity change, negative = cytotoxic",[7],0.881% [at 0.29 µM] (inactive)
CCOC(=O)C(C)C(C)=O (stereo unspecified),Potency,[1],inactive
same,Potency,[2],inactive
same,Potency,[3],inactive
same,Potency,[8],inactive
same,"activity change, positive = activation",[9]; at 92.4 µM (top of the series),5% (inactive)
same,Potency,[4],inactive
same,Potency,[5],inactive
same,Potency,[7],inactive
"Cc1c2oc3c(C)ccc(C(=O)N[C@@H]4C(=O)N[C@H](C(C)C)C(=O)N5CCC[C@H]5C(=O)N(C)CC(=O)N(C)[C@@H](C(C)C)C(=O)O[C@@H]4C)c3nc-2c(C(=O)N[C@@H]2C(=O)N[C@H](C(C)C)C(=O)N3CCC[C@H]3C(=O)N(C)CC(=O)N(C)[C@@H](C(C)C)C(=O)O[C@@H]2C)c(N)c1=O (I: T[dV]P[Sar][NMeV] / II: T[dV]P[Sar][NMeV]; ester I:1-I:C, II:1-II:C; linker I:N-II:N via Actinocin(9to1))",Potency,[1],inactive
same,Potency,[2],1.1 µM (active)
same,Potency,[3],inactive
same,Potency,[4],8.47 µM (active) and 2.68 µM (active)
same,Potency,[5],12 nM (active) and 21.3 nM (active)
same,Potency,[6],inactive
COC(c1ccccc1)(c1ccccc1)[C@H](Oc1nc(C)cc(C)n1)C(=O)O,Potency,[1],inactive
same,Potency,[2],inactive
same,Potency,[3],inactive
same,Potency,[8],inactive
same,"activity change, positive = activation",[9]; at 42.5 µM (top of the series),0.278% (inactive)
same,Potency,[4],inactive
same,Potency,[5],inactive
same,Potency,[7],inactive
BrC1CCC(Br)C(Br)CCC(Br)C(Br)CCC1Br (stereo unspecified),Potency,[1],inactive
same,Potency,[2],89.4 µM (active)
same,Potency,[3],79.7 µM (active) and 95.6 µM (active)
same,Potency,[8],27.2 µM (active) and 58 µM (active)
same,"activity change, positive = activation",[9]; at 92.4 µM (top of the series),-60.1% (inactive) and -54.5% (inactive)
same,Potency,[5],inactive
same,Potency,[6],inactive
same,Potency,[7],inactive
CCCCN(CCO)CCCC,Potency,[1],inactive
same,Potency,[2],inactive
same,Potency,[3],inactive
same,Potency,[8],inactive
same,"activity change, positive = activation",[9]; at 92.4 µM (top of the series),1.42% (inactive)
same,Potency,[4],inactive
same,Potency,[5],inactive
same,Potency,[6],inactive
same,Potency,[7],inactive
CCCNC(C)C(=O)Nc1ccccc1C (stereo unspecified),Potency,[1],inactive
same,Potency,[2],inactive
same,Potency,[3],inactive
same,Potency,[4],inactive
same,Potency,[5],inactive
same,Potency,[7],inactive
NNCCc1ccccc1,Potency,[1],inactive
same,Potency,[2],inactive
same,Potency,[3],inactive
same,Potency,[4],inactive
same,Potency,[5],inactive
same,Potency,[6],inactive
same,Potency,[7],inactive
CCN1CCCC1CNC(=O)c1cc(S(=O)(=O)CC)c(N)cc1OC (stereo unspecified),Potency,[1],inactive
same,Potency,[2],inactive
same,Potency,[3],inactive
same,Potency,[8],inactive
same,"activity change, positive = activation",[9]; at 42.5 µM (top of the series),2.19% (inactive)
same,Potency,[4],inactive
same,Potency,[5],inactive
same,Potency,[6],inactive
same,Potency,[7],inactive
CC(C)C(=O)c1c(C(C)C)nn2ccccc12,Potency,[1],inactive
same,Potency,[2],inactive
same,Potency,[3],inactive
same,Potency,[8],inactive
same,"activity change, positive = activation",[9]; at 42.5 µM (top of the series),-9.6% (inactive)
same,Potency,[4],inactive
same,Potency,[5],inactive
same,Potency,[6],inactive
same,Potency,[7],inactive
NCCCCCC(=O)O,Potency,[1],inactive
same,Potency,[2],inactive
same,Potency,[3],inactive
same,Potency,[4],inactive
same,Potency,[5],inactive
same,Potency,[6],inactive
same,Potency,[7],inactive
CNC1(C)C2CCC(C2)C1(C)C (stereo unspecified),Potency,[1],inactive
same,Potency,[2],inactive
same,Potency,[3],inactive
same,Potency,[8],inactive
same,"activity change, positive = activation",[9]; at 42.5 µM (top of the series),0.179% (inactive)
same,Potency,[4],inactive
same,Potency,[5],inactive
same,Potency,[6],inactive
same,Potency,[7],inactive
Nc1nc(=S)c2[nH]cnc2[nH]1,Potency,[2],inactive
same,Potency,[10],inactive
same,Potency,[3],inactive
same,Potency,[4],inactive
same,Potency,[5],23.9 µM (active) and 19.5 µM (active)
same,Potency,[7],inactive
Cc1cccc2n[nH]nc12,Potency,[2],inactive
same,Potency,[3],inactive
same,Potency,[8],inactive
same,"activity change, positive = activation",[9]; at 92.4 µM (top of the series),7.89% (inactive) and -7.83% (inactive)
same,Potency,[4],inactive
same,Potency,[5],inactive
same,Potency,[6],inactive
same,Potency,[7],inactive
CN(C)c1ccc2nc3ccc(=[N+](C)C)cc-3sc2c1,Potency,[3],21.7 µM (active) and 45 µM (active) and 43.8 µM (active)
same,Potency,[8],739 nM (active) and 433 nM (active) and 473 nM (active)
same,"activity change, positive = activation",[9]; at 42.5 µM (top of the series),-59.7% (inactive) and -55.3% (inactive)
same,"activity change, positive = activation",[9]; at 92.4 µM (top of the series),-71.3% (inactive)
same,Potency,[4],16.7 µM (active) and 12.3 µM (active) and 19 µM (active)
same,Potency,[5],1.87 µM (active) and 1.74 µM (active) and 2.68 µM (active)
same,Potency,[6],inactive
same,Potency,[7],21 µM (active) and 12.3 µM (active) and 23.9 µM (active)
CC(=O)O[C@]1(C(C)=O)CC[C@H]2[C@@H]3C[C@H](C)C4=CC(=O)CC[C@]4(C)[C@H]3CC[C@@]21C,Potency,[2],inactive
same,Potency,[3],inactive
same,Potency,[4],inactive
same,Potency,[5],19.5 µM (active) and 10.7 µM (active)
same,Potency,[7],inactive
CCC(=O)/C=C/C1C(C)=CCCC1(C)C (stereo unspecified),Potency,[2],inactive
same,Potency,[10],inactive
same,Potency,[3],inactive
same,Potency,[4],inactive
same,Potency,[5],inactive
same,Potency,[7],inactive
Cc1cc(C(C)(C)C)c(O)c(C(C)(C)C)c1,Potency,[2],inactive
same,Potency,[10],inactive
same,Potency,[4],inactive
same,Potency,[5],inactive
same,Potency,[6],inactive
same,Potency,[7],inactive
Cc1ccnc2c1NC(=O)c1cccnc1N2C1CC1,Potency,[2],inactive
same,Potency,[3],inactive
same,Potency,[4],inactive
same,Potency,[5],inactive
same,Potency,[7],inactive
OCCOCCN1CCN(C(c2ccccc2)c2ccc(Cl)cc2)CC1 (stereo unspecified),Potency,[3],125 µM (active) and inactive
same,Potency,[4],48.3 µM (active) and inactive
same,Potency,[5],6.08 µM (active) and inactive
same,Potency,[6],inactive
same,Potency,[7],48.3 µM (active) and inactive
